We go through six compounds from PubChem BioAssay (Tox21).

A number with no mark means an inactive call. Results filed as inconclusive are left out. The source made the active and inactive calls. Unless noted, calls follow the shape of the dose curve; as a rule, active = well fitted curve in the direction sought with a large enough effect in the repeat runs; inconclusive = weak or mixed curves; inactive = no such curve, though single readings can be large; an effect the other way counts as inactive or inconclusive.

Test [1] has as its target Progesterone receptor (Homo sapiens) (UniProt P06401). As to the kind of experiment: qHTS assay to identify small molecule agonists of the progesterone receptor (PR) signaling pathway (AID 1346784; calls by dose curve; also: nearly all actives have a fitted effect of over 30% in size). A digest of the protocol: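 PR-UAS-bla HEK 293T cells carrying a UAS-driven beta-lactamase reporter were seeded in medium with 2% charcoal-stripped FBS, preincubated 6 hr at 37C, then exposed to compounds in DMSO for 16 hr; agonism was read by LiveBLAzer B/G FRET fluorescence.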
(qHTS replaces the single test concentration by a dilution series.)

Test [2] shares this target. As to the kind of experiment: qHTS assay to identify small molecule antagonists of the progesterone receptor (PR) signaling pathway (AID 1346795; active = well fitted inhibition curve with a large enough effect in the signal ratio in the repeat runs, not every such curve was filed as active; the % refers to the signal ratio). In short, it runs like this:
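PR-UAS-bla HEK293T cells carrying a UAS-driven beta-lactamase reporter were plated in medium with 2% charcoal-stripped FBS and rested 6 hr at 37C. Compounds were added with 1 nM R5020 (final) for 16 hr, then FRET substrate loaded 2 hr at room temperature.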

Test [3] can be described thus: qHTS assay to identify small molecule agonists of the progesterone receptor (PR) signaling pathway - cell viability counter screen (AID 1346799; calls by dose curve; also: nearly all actives have a fitted effect of over 45% in size). A digest of the protocol:
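PR-UAS-bla HEK293T cells, 3,000 per well in medium with 2% charcoal-stripped FBS, were preincubated 6 hr at 37C, then exposed to compounds for 16 hr; viability was read as CellTiter-Glo luminescence after 30 min at room temperature.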

Test [4] can be described thus: qHTS assay to identify small molecule antagonists of the TGF-beta/Smad signaling pathway - cell viability counter screen (AID 1346824). Also: nearly all actives have a fitted effect of over 50% in size. In short, it runs like this:
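Cytotoxicity counter-screen run in the same wells as the beta-lactamase Smad reporter read: CellTiter-Glo luminescence after 30 min at room temperature. HEK 293T SBE-bla cells had 5 hr compound exposure at 37 C with TGF-beta1 (0.25 ng/mL stock).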

A short description of test [5]: qHTS assay to identify small molecule agonists of the TGF-beta/Smad signaling pathway - cell viability counter screen (AID 1346829). Also: top concentration of the series differs between compounds; nearly all actives have a fitted effect of over 45% in size. A digest of the protocol:
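In parallel with the Smad reporter read, viability of HEK 293T cells stably carrying SBE-bla is quantified by ATP luminescence following 5 hr compound treatment.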

Test [6] is described as follows: qHTS assay to identify small molecule agonists of the TGF-beta/Smad signaling pathway (AID 1346859; active = well fitted activation curve with a large enough effect in the signal ratio in the repeat runs, not every such curve was filed as active; the % refers to the signal ratio; also: series mostly up to about 77 µM). A digest of the protocol:
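HEK 293T cells stably carrying a beta-lactamase reporter driven by the Smad binding element were seeded overnight, exposed to DMSO-dissolved compounds for 5 hr at 37 C, 5% CO2, then loaded with FRET substrate for 2 hr at room temperature.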

The nature of test [7]: Human pregnane X receptor (PXR) small molecule agonists, qHTS cell viability counter screen (AID 1346977). Also: nearly all actives have a fitted effect of over 50% in size. A digest of the protocol:
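PXR-Luc HepG2 cells in medium with 5% charcoal-stripped FBS were pre-incubated 5hr, then exposed to compounds for 24hr at 37C. Viability was read in the same wells by CellTiter-Fluor fluorescence, reagent added after 23hr with a 1hr incubation.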

The nature of test [8]: Caspase-3/7 induction in HepG2 cells by small molecules, qHTS assay (AID 1346978). Also: nearly all actives have a fitted effect of over 15% in size. A digest of the protocol: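 Caspase-3/7 induction was measured by Caspase-Glo 3/7 luminescence (30 min, room temperature) after a 17 hr compound exposure of wild-type HepG2 cells seeded at 2,000 per well and pre-incubated 5 hr.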
Test [9] is described as follows: Caspase-3/7 induction in CHO-K1 cells by small molecules, qHTS cell viability counter screen (AID 1346979). Also: nearly all actives have a fitted effect of over 35% in size. Also: potency is read from the fitted curve at half-maximal effect. In short, it runs like this: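 Wild-type CHO-K1 cells were seeded at 1,500 per well, rested 5hr at 37 C, then exposed to compounds in DMSO. After 16hr, CellTiter-Fluor reagent was added and fluorescence read 1hr later as the viability measure.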
Test [10] can be described thus: Caspase-3/7 induction in CHO-K1 cells by small molecules, qHTS assay (AID 1346980). Also: nearly all actives have a fitted effect of over 15% in size. In short, it runs like this: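 Luminescent Caspase-Glo 3/7 read (30min, room temperature) quantified apoptosis induction. Cells were wild-type CHO-K1, treated with compound for 17hr at 37 C and 5% CO2.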
The nature of test [11]: Caspase-3/7 induction in HepG2 cells by small molecules, qHTS cell viability counter screen (AID 1346981). Also: series mostly up to about 92 µM; nearly all actives have a fitted effect of over 30% in size. In short, it runs like this:
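Cell viability is measured as a cytotoxicity counter screen alongside the Caspase-Glo 3/7 readout in identical wells. Wild-type HepG2 cells are treated with test compounds for 16 hr at 37 C before CellTiter-Fluor addition and a 1-hr incubation.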

Test [12] has as its target Nuclear receptor subfamily 1 group I member 2 (Homo sapiens) (UniProt O75469). The test is described as follows: Human pregnane X receptor (PXR) small molecule agonists, qHTS assay (AID 1346982). Also: nearly all actives have a fitted effect of over 35% in size. A digest of the protocol: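 Cells: HepG2 stably carrying PXR-Luc. Medium held 5% charcoal-stripped FBS. Compounds in DMSO added after 5 hr plating, incubated 24 hr, then luminescence quantified with ONE-Glo.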

Test [13] deals with Cytochrome P450 2C19 (Homo sapiens) (UniProt P33261). As to the kind of experiment: Cytochrome P450 Family 2 Subfamily C Member 19 (CYP2C19) small molecule antagonists: luciferase reporter qHTS assay (AID 1671197). Also: series mostly up to about 120 µM; nearly all actives have a fitted effect of over 65% in size. A digest of the protocol:
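Compounds were tested on CYP2C19 activity via proluciferin conversion to luciferin. The 37C, 1 h reaction followed NADPH addition; detection reagent stopped it.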

Test [14] can be described thus: qHTS assay to identify small molecule antagonists of the progesterone receptor (PR) signaling pathway - cell viability counter screen (AID 1346798). Also: series mostly up to about 92 µM; nearly all actives have a fitted effect of over 50% in size. In short, it runs like this: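 PR-UAS-bla HEK293T cells in medium with 2% charcoal-stripped FBS were treated with compounds plus R5020 for 16 hr at 37C. Cell viability was then read by CellTiter-Glo luminescence after 30 min at room temperature in the same wells.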

In test [15] the target is Thyrotropin-releasing hormone receptor (Homo sapiens) (UniProt P34981). As to the kind of experiment: qHTS assay to identify small molecule antagonists of the thyrotropin-releasing hormone receptor (TRHR) signaling pathway (AID 1346877; active = well fitted inhibition curve with a large enough effect in the repeat runs, not every such curve was filed as active; also: series mostly up to about 51 µM). A digest of the protocol:
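Antagonism is measured as suppression of the calcium response to 1 nM TRH in TRHR-HEK293 cells that have been dye-loaded for 2 h at 37 °C after overnight plating. Each compound is tested at 15 concentrations in triplicate.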

The target is the same in test [16]. As to the kind of experiment: qHTS assay to identify small molecule agonists of the thyrotropin-releasing hormone receptor (TRHR) signaling pathway (AID 1346891; calls by dose curve; also: series mostly up to about 58 µM). A digest of the protocol:
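TRHR-expressing HEK293 cells were plated 18 h at 37 °C/5% CO2, loaded with calcium dye 2 h at 37 °C, then given compound in DMSO; fluorescence was read kinetically for 3 min at 1 s intervals.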

The target of test [17] is Cytochrome P450 2D6 (Homo sapiens) (UniProt P10635). The test is described as follows: Cytochrome P450 Family 2 Subfamily D Member 6 (CYP2D6) small molecule antagonists: luciferase reporter qHTS assay (AID 1671196). Also: series mostly up to about 120 µM; nearly all actives have a fitted effect of over 50% in size. A digest of the protocol:
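Enzyme and proluciferin substrate were first combined with test chemical for 10 min at room temperature. Adding NADPH regeneration solution started a 1 h reaction, stopped with luciferin detection reagent and read by luminescence 20 min later.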
In general terms: A reporter such as luciferase makes a cellular process visible.

Test [18] addresses Nuclear receptor subfamily 1 group I member 2 (Rattus norvegicus) (UniProt Q9R1A7). As to the kind of experiment: Rat pregnane X receptor (rPXR) activation by small molecules, qHTS assay (AID 1346983). Also: nearly all actives have a fitted effect of over 20% in size. To be noted: rPXR luciferase reporter cells, One-Glo luminescence, 24 h; max activation: hits give high values. In short, it runs like this:
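Luminescent readout (One-Glo luciferase, 30 min room temperature) followed 24 hr compound treatment at 37 C of rPXR cells plated 2,000 per well and preincubated 5hr; qHTS format with compounds delivered in DMSO.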

The target in test [19] is Nuclear receptor subfamily 1 group I member 2 (Homo sapiens) (UniProt O75469). As to the kind of experiment: CYP3A4 induction through human pregnane X receptor (PXR) by small molecules, qHTS assay (AID 1346984). Also: nearly all actives have a fitted effect of over 40% in size. In short, it runs like this:
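Quantitative HTS in DPX-2 cells, i.e. HepG2 transfected with PXR response element and CYP3A4-promoter luciferase. Compounds in DMSO incubated 24hr at 37C; then P450-Glo CYP3A4 substrate, 3uM final, 3hr; One-Glo luminescence.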

For test [20] the target is unchanged. As to the kind of experiment: Human pregnane X receptor (PXR) activation by small molecules, qHTS assay (AID 1346985). Also: nearly all actives have a fitted effect of over 40% in size. A digest of the protocol: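 DPX-2 cells (HepG2 co-transfected with a PXR response element and a CYP3A4-promoter luciferase construct) were seeded at 2,000 per well, rested 5 hr at 37C, then exposed to DMSO-dissolved compounds for 24 hr. Activation was read as luciferase luminescence.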
% is scaled to controls: 0 for no effect and ±100 for the full control effect.

Chain of Cytochrome P450 2D6 (Homo sapiens) (P10635 whole entry, looked up): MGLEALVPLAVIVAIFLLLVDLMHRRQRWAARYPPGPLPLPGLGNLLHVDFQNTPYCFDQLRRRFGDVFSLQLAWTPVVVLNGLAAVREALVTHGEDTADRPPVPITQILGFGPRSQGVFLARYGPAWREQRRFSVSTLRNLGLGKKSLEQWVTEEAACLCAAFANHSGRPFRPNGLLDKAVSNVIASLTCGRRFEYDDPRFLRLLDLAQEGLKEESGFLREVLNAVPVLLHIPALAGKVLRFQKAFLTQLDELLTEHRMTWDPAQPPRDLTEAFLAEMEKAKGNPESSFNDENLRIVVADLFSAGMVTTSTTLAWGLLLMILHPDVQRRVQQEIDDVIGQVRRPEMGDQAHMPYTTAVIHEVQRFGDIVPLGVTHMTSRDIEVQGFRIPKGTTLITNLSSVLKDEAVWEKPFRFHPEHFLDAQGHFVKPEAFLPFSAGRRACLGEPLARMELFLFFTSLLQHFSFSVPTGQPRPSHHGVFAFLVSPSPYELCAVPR
Chain of Cytochrome P450 2C19 (Homo sapiens) (P33261 whole entry, looked up): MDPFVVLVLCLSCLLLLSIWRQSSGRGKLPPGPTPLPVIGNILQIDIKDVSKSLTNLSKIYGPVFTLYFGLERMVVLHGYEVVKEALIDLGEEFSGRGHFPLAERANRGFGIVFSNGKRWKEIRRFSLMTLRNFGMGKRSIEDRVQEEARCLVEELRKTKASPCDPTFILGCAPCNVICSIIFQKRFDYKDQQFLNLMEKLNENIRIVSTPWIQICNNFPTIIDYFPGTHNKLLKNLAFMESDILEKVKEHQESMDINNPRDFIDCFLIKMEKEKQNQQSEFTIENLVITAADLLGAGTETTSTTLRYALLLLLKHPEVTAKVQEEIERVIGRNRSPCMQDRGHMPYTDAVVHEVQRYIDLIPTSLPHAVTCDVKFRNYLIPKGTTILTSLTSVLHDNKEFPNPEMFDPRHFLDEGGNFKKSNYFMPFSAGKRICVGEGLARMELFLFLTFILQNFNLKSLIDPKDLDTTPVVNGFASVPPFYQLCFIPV
Chain of Nuclear receptor subfamily 1 group I member 2 (Homo sapiens) (O75469 whole entry, looked up): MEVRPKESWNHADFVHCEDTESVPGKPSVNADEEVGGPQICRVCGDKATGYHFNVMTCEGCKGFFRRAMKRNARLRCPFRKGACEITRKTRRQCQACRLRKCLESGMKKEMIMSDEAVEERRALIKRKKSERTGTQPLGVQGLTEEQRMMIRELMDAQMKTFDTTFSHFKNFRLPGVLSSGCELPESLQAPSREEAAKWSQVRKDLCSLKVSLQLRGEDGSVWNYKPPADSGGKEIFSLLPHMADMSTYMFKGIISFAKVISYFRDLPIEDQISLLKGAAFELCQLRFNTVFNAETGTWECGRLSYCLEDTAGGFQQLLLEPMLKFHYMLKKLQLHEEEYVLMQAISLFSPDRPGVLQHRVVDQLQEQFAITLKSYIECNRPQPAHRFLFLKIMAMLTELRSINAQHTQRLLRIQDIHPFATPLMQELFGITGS
Chain of Thyrotropin-releasing hormone receptor (Homo sapiens) (P34981 whole entry, looked up): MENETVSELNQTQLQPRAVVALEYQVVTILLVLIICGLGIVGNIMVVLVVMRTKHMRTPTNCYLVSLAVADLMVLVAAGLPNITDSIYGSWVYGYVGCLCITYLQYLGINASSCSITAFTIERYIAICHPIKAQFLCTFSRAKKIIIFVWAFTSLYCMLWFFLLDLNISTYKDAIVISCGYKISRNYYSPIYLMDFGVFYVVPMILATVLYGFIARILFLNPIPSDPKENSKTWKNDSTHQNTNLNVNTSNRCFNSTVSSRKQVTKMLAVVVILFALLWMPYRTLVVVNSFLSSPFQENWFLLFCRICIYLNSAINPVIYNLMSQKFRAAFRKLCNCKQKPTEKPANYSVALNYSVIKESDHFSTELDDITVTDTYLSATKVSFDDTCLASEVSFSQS
Chain of Progesterone receptor (Homo sapiens) (P06401 whole entry, looked up): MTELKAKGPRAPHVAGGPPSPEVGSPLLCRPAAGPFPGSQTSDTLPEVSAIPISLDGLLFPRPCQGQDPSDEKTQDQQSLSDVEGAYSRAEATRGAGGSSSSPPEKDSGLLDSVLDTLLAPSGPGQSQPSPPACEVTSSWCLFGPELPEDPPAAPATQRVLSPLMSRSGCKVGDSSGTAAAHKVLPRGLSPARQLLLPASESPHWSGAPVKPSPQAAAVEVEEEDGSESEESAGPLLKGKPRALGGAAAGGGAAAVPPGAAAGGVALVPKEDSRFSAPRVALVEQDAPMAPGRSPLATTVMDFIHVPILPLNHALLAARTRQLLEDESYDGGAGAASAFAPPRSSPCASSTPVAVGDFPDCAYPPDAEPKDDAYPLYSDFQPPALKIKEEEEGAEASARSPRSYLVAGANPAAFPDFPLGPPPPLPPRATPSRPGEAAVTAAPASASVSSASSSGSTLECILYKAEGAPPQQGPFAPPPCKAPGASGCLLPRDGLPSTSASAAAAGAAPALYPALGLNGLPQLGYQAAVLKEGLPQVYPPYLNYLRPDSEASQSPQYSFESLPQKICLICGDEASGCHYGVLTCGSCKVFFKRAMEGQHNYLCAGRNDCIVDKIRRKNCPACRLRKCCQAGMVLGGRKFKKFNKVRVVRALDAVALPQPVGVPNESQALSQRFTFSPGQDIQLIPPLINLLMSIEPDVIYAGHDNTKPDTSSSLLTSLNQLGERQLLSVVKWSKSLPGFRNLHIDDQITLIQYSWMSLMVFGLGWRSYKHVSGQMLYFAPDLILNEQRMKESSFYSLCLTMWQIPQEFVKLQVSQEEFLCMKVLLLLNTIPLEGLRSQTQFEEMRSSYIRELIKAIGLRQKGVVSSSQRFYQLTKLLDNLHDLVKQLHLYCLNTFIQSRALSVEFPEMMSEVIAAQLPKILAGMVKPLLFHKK
Chain of Nuclear receptor subfamily 1 group I member 2 (Rattus norvegicus) (Q9R1A7 whole entry, looked up): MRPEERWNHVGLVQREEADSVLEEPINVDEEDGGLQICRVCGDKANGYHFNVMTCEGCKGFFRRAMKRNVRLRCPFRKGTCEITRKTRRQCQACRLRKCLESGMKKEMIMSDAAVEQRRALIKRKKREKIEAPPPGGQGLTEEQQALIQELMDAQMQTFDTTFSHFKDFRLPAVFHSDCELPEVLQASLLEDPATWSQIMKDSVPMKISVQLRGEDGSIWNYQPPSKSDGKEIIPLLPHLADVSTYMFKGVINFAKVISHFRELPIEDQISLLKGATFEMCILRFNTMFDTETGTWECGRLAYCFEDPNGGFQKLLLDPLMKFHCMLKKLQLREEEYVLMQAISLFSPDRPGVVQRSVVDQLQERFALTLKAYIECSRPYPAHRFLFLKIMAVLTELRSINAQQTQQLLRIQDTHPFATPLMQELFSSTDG

With `CC(C)C(=O)OCc1ccccc1`, the outcome in test [1] was inactive. In addition, the Potency entry in [2], in [3], in [4], in test [5], in [6] and in [7] was “inactive” throughout. Also, the Potency entry in [8], in test [9], in test [10], in test [11], in test [12] and in [13] was “inactive” each time.

As to `OCCCCl`, in test [1], the compound was classed as inactive. Also, the Potency entry in [2], in [14], in [4], in test [5], in test [6] and in test [15] was “inactive” throughout. The Potency result in test [16], in [7], in test [8], in test [9], in test [10] and in [11] was “inactive” in each case. Further, the Potency entry in test [12], in test [17] and in test [13] was “inactive” in each case.

For `CCC1CCCCC1`, the compound was called inactive in test [1]. Besides, the Potency result in test [2], in [3], in test [4], in test [5], in test [6] and in [15] was “inactive” each time. Moreover, the Potency result in [16], in test [7], in [8], in test [9], in test [10] and in [11] was “inactive” in each case. The Potency result in test [12], in test [17] and in test [13] was “inactive” in each case.

Turning to `NC(=O)C(=O)N/N=C/c1ccc([N+](=O)[O-])o1`, the call in [1] was inactive. Further, the Potency entry in test [2], in test [3], in [4], in test [5], in test [6] and in test [7] was “inactive” in each case. Besides, the Potency result in test [8], in test [10], in [12], in [19], in test [20] and in test [17] was “inactive” throughout. Besides, the Potency in test [9] was 23.7 µM (active). Moreover, the max activation in test [18] is -0.701%.

With `CCCCCCCC/C=C/CCCOC(C)=O`, the compound was classed as inactive in test [1]. Moreover, the Potency entry in test [2], in test [3], in [4], in test [5], in [6] and in [7] was “inactive” throughout. Besides, the Potency entry in test [8], in test [9], in test [10], in test [11], in [12] and in test [17] was “inactive” each time.

For `O=C[C@H](O)[C@H](O)[C@H](O)CO`, the call in [1] was inactive. In addition, the Potency result in [2], in test [3], in test [4], in test [5], in test [6] and in test [15] was “inactive” in each case. The Potency entry in test [16], in [7], in test [8], in test [9], in test [10] and in test [11] was “inactive” throughout. Further, the Potency result in [12], in test [17] and in test [13] was “inactive” in each case.
